Reference: PubChem BioAssay (NCATS)
Records with an inconclusive call do not appear. Calls of active or inactive are those of the source. The call rests on the fitted dose curve; in most records, active means well fitted inhibition curve with a large enough effect; inconclusive means small, poorly fitted or top-dose-only effect; inactive means flat fitted curve, though single readings scatter.

What was measured:
Test in all cases: qHTS profiling for inhibitors of Plasmodium falciparum proliferation (AID 504749); further: nearly all actives have a fitted effect of over 60% in size
Conditions in all cases: P. falciparum in erythrocytes, SYBR Green DNA, 72 h; series mostly up to 28.7 µM
JCK = system: JCK
Outline: (§1)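 Each compound contacts P. falciparum-infected red blood cells for 72 h at 37 C; lysis buffer (Tris, EDTA, saponin, Triton X, SYBR Green I) is added and fluorescence measured next morning; values normalized to controls.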

N140 = system: N140
Outline: as §1

P93_24 = system: P93_24
Outline: as §1

P94_40 = system: P94_40
Outline: as §1

PAD = system: PAD
Outline: as §1

PC15 = system: PC15
Outline: as §1

PC26 = system: PC26
Outline: as §1

PC49 = system: PC49
Outline: as §1

SC27B = system: SC27B
Outline: as §1

TAB109 = system: TAB109
Outline: as §1

Measured: Potency

CC(O)CN(CCN(CC(C)O)CC(C)O)CC(C)O (centres undefined)
inactive: all assays above

NC(=O)NNc1ccccc1
inactive: all assays above

C[C@@H]1CN(c2c(F)c(F)c3c(=O)c(C(=O)O)cn(C4CC4)c3c2F)C[C@H](C)N1
inactive: all assays above

CCCCN1CCCC[C@H]1C(=O)Nc1c(C)cccc1C
inactive: all assays above

CCCCCCCCCCCCCCCC(=O)NCCO
inactive: all assays above

NCC(=O)CCC(=O)O
inactive: all assays above

CCCOC(=O)c1ccccc1
inactive: all assays above

COc1cc(C)c(Cc2cnc(N)nc2N)cc1OC
inactive: all assays above

Cc1cc(C(C#N)c2ccc(Cl)cc2)c(Cl)cc1NC(=O)c1cc(I)cc(I)c1O (centres undefined)
inactive: all assays above

O=C1O[C@H]([C@@H](O)CO)C(O)=C1O
inactive: all assays above

O=C1NC(=O)[C@@]2(CCOc3ccc(F)cc32)N1
inactive: all assays above

O=C(O)c1ccccc1-c1ccc(C(F)(F)F)cc1
inactive: all assays above

C[C@H](N)[C@H](O)c1cccc(O)c1
inactive: all assays above

Cc1cccc(Nc2cc(Cl)nc(SCC(=O)O)n2)c1C
inactive: all assays above

CC12CCC(CC1)C(C)(C)O2
inactive: all assays above

Cc1c(Cl)cccc1Nc1ccccc1C(=O)O
inactive: all assays above

COc1ccccc1O
inactive: all assays above

O=C(CCCN1CCN(c2ccccn2)CC1)c1ccc(F)cc1
inactive: all assays above

Nc1ccc(S(=O)(=O)Nc2nccs2)cc1
inactive: all assays above

O=C1OC(OC(=O)c2cccnc2Nc2cccc(C(F)(F)F)c2)c2ccccc21 (centres undefined)
inactive: all assays above

OCC(O)CN1CCN(c2ccccc2)CC1 (centres undefined)
inactive: all assays above

CCCc1c(OCCCCc2nn[nH]n2)ccc(C(C)=O)c1O
not listed: PC49
inactive: all other assays above

CCOC(=O)c1ccc(O)cc1
inactive: all assays above

Cc1cc(CC(=O)O)n(C)c1C(=O)c1ccc(Cl)cc1
inactive: all assays above
